The values below come from PubChem BioAssay.

Active and inactive are the calls of the source. The rule behind the calls is not given here.

The target in this assay is Pantothenate synthetase (Mycobacterium tuberculosis (strain ATCC 25618 / H37Rv)) (UniProt P9WIL5). Put plainly: Coupled enzyme confirmation of inhibitors against recombinant Mtb PanC (AID 375).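 Note: 0% = full reaction with vehicle and 100% = no enzyme background.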 The following applies: coupled enzyme assay; at 10 µM, stronger effect = higher value.
Chain of Pantothenate synthetase (Mycobacterium tuberculosis (strain ATCC 25618 / H37Rv)) (P9WIL5 whole entry, looked up): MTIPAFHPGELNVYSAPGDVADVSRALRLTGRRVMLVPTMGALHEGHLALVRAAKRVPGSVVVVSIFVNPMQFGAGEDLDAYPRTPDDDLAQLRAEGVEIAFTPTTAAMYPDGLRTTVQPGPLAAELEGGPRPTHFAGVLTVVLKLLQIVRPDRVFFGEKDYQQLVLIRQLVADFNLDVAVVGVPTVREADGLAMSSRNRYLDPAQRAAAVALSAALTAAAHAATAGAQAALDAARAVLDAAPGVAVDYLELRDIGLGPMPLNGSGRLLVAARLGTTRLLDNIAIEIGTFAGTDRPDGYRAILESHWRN
Regarding `COCCCNC(=O)c1ccccc1NS(=O)(=O)c1ccc(C)cc1`, the inhibition (in general, the share of the control response that was lost under treatment) is 1% (inactive).
To `N=c1c[n+](N2CCOCC2)[n-]o1` belongs 0% (inactive); to `CCOc1ccc(-n2c(C)nc3c(cnn3-c3ccc(Cl)cc3)c2=O)cc1`, 4% (inactive); to `Cc1cc(=O)c2n(Cc3ccccc3Cl)nc[n+]2[nH]1`, 5% (inactive).
On to `O=C(CCCCCn1c(=O)[nH]c2ccsc2c1=O)N1CCCCC1`, for which the inhibition is 5% (inactive).
Regarding `CC[N+](C)(C)Cc1ccccc1Br`, the inhibition is 0% (inactive).
